# KDM5B inhibitor – Primary screen for KDM5B Histone Demethylases FDH-coupled qHTS | Lysine-specific demethylase 5B (Homo sapiens), Q9UGL1 | Potency, µM (titrated, usually from 57.7 µM), hits mostly inhibitors | KDM5B demethylase, FDH-coupled NADH fluorescence (FDH is formaldehyde dehydrogenase) | 220,000 tested, 2.6% active | AID 1347165, 2019; active means well fitted inhibition curve with a large enough effect; inconclusive means small, poorly fitted or top-dose-only effect; inactive means no such curve, though single readings can be large or run the other way; further: potency means the concentration at half of the fitted maximal effect; 0% is about no effect; nearly all actives have a fitted effect of over 70% in size
#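 Coupled FDH/NAD⁺ fluorescence readout. KDM5BΔAP 200 nM final; compound titration, 10 min RT preincubation; substrate mix 12.5 µM H3K4me3, 25 µM 2-OG, 50 µM Fe(II), 100 µM ascorbate, 0.25 mM NAD⁺, 0.25 U/mL FDH; ΔRFU over 30 min.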
# IP6K1 inhibitor – Primary qHTS assay for small molecule inhibitors of Inositol hexaphosphate kinase 1 (IP6K1). Inositol hexakisphosphate kinase 1 (Homo sapiens), Q92551. IP6K1 kinase, ADP-Glo luminescence, 2 h; stronger effect = lower value. activity change, % (series mostly up to about 58 µM). 140,000 tested, 0.81% active. AID 1645851, 2021; in the data active means activity change below about -25%; further: on the % scale 0 is the no-effect control and ±100 the full control effect
#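 ADP-Glo luminescence measures ADP made by human IP6K1 during a 2 h RT reaction with ATP/IP6 (mix at 1.3 mM/130 uM); top library doses 57.5 and 19.1 uM final.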
# An asterisk follows results filed as active; i = inactive; ? = inconclusive; . = no result given. A selection: hits, their analogues and other compounds. The true share with any hit is near 2.8%.
SMILES,KDM5B inhibitor,IP6K1 inhibitor
C=CCOc1cccc(NC(=O)CC)c1,i,.
CC(C)CCN1CCC2(CC1)NC(=O)c1ccccc1O2,i,3.9
O=C(CCn1ccn2nc3c(c2c1=O)CCCC3)NCc1ccc(F)c(Cl)c1,i,2.4
CCSc1nc2c(c(=O)[nH]c(=O)n2C)n1Cc1ccccc1Cl,i,.
O=C(c1cnc2c(c1)N([S+](=O)([O-])c1cccnc1)CCC2)N1CCCC(CO)C1 (stereo not drawn),i,23.3
COC[C@H]1C[C@@H](NS(=O)(=O)c2cccc(F)c2)[C@H](O)[C@@H]1O,i,0.6
COc1ccc(NC(=O)N2C[C@@H]3C[C@H](C2)c2ccc(NC(=O)Nc4cccc(C#N)c4)c(=O)n2C3)cc1,28.2µM*,2.8
COCCn1cnc2ccc(-c3ccnn3C)nc2c1=O,35.5µM*,10.3
O=C(O)CCC(=O)N[C@H]1CCN2C(=O)c3cc(-c4ccccc4)ccc3NC(=O)[C@H]12,i,-8.0
O=C(NC1CCN(c2cc(-c3cccs3)[nH]n2)C1)c1ccncc1 (stereo not drawn),?,-3.3
C1=C(c2nc(-c3cccc4[nH]ncc34)cc3c2ccn3Cc2cccnc2)CCOC1,i,-14.4
O=C(Cc1c[nH]c2ncc(-c3ccccc3)cc12)Nc1ccc(Cl)cc1,i,-10.6
CN1CCCC2(C1)CN(C)c1ccc(C(=O)Nc3ccccc3)cc12 (stereo not drawn),?,5.2
O=C(N[C@H]1C[C@H]2C(=O)NC[C@@H](CCC(=O)N3CCN(c4ccccn4)CC3)N2C1)c1ccccc1,25.1µM*,0.3
CCN1CCN(CCCN2CC3(CCN(Cc4ncc[nH]4)CC3)OC2=O)CC1,i,13.7
Cc1cccc(-c2cccc(NC(=O)C3CCCN(C(=O)c4cccc(C)n4)C3)c2)c1 (stereo not drawn),i,5.5
CC1(C(=O)NCc2ccccc2)CN(Cc2ccccc2)Cc2ccc(N3CCOCC3)nc21 (stereo not drawn),22.4µM*,8.5
CCCOc1c(Cl)cc(C(=O)NCC2CCCO2)cc1OCC (stereo not drawn),i,.
Cc1cn2nc(C(=O)NCc3ccccc3F)cc2c(N2CCCC2)n1,25.1µM*,0.0
O=S(Cc1ccc(Cl)cc1)Cc1ccccc1F (stereo not drawn),i,.
Cc1noc([C@@H]2C[C@H](NC(=O)c3ccc(-c4ccccc4)cc3)CN2C)n1,i,-10.8
O=C(c1ccccc1)N1CCC(C(=O)N2CCCC2c2nc3ccncc3[nH]2)CC1 (stereo not drawn),.,-3.5
Nc1ncccc1CNC(=O)[C@H]1CCC[C@H](O)C1,25.1µM*,18.4
COCCNC(=O)C1(F)CCN(C(=O)c2cnc(C)cn2)CC1,.,14.1
O=C(/C=C/c1csc(-c2ccc(F)cc2)n1)N1CCN(c2cccc(C(F)(F)F)c2)CC1,i,.
SMILES,KDM5B inhibitor,IP6K1 inhibitor
COCCNc1ncc(-c2cccc(C(C)=O)c2)c2c1OCC2,i,-8.1
CC(C)NC(=O)C[C@@H]1C[C@H]2O[C@H](CNCc3cnccc3C(F)(F)F)[C@@H](O)[C@H]2O1,i,14.9
CCOc1ccc(-n2nc(C(=O)Nc3ccc(C(F)(F)F)cc3)c3ccccc3c2=O)cc1,i,.
CN(C)c1ccc2ncc(Nc3ccc(Cl)cn3)n2n1,35.5µM*,-12.3
CCCC(C)N1CC2(CCN(C(=O)c3cnn4ccccc34)CC2)OC1=O (stereo not drawn),28.2µM*,0.6
CC(C)N1CC2CCC(C1)N2Cc1ccc(-c2ccccc2)cc1,i,3.1
Cc1ccccc1C(=O)NC1CCN(c2cc(-c3cccs3)[nH]n2)C1 (stereo not drawn),12.6µM*,-2.9
COc1ccccc1-c1cc(NCC2CCOCC2)c2onc(C)c2n1,i,-2.0
Cc1ccc(S(=O)(=O)N2CCN(C3CCN(CCc4ccccc4)C3=O)CC2)cc1C (stereo not drawn),i,16.3
CSc1ccc(-c2noc(-c3ncn4c3COC(c3ccccc3Cl)C4)n2)cc1 (stereo not drawn),25.1µM*,7.3
O=C1COc2ccc(Nc3cccc(F)c3)nc2CN1CCOc1ccccc1,?,-12.5
Cc1cnc(CNC(=O)C2(N3CCCCC3)Cc3ccccc3C2)cn1,i,0.0
COCc1ccc2c(c1)c(OC(C)(C)C(=O)NCCN(C)C)nn2Cc1ccccc1,31.6µM*,8.1
CN(C)C[C@@H]1CN(c2ncccn2)C[C@H]1NS(=O)(=O)Cc1ccc(F)cc1,25.1µM*,7.5
COc1ccc(CCC(=O)N(C)C2CCc3nnc(C)n3CC2)cc1OC (stereo not drawn),i,-7.6
CSCC(=O)N[C@H]1CCN2C(=O)c3cc(-c4ccc(Cl)cc4)ccc3NC(=O)[C@H]12,28.2µM*,5.5
COc1cc(CCc2ccc(OCC=C(C)C)cc2)cc(OC)c1OC,.,-9.4
Cc1ccccc1C(=O)N1CCC(C(=O)N2CCC(N3CCCC3=O)CC2)CC1,.,25.3
COc1cccc(-c2nc(N3CCOCC3)cc3c2CN(C)C3=O)c1,35.5µM*,7.4
COc1ccc(Cl)cc1C(=O)N[C@@H]1CN(c2ncccn2)C[C@H]1CN(C)C,?,21.2
CC(C)CCNC(=O)CSc1nnc(NC2CCCCC2)s1,i,.
Cc1nn(CC(=O)NCC2CCCO2)c(=O)c2nc(-c3ccccc3)sc12 (stereo not drawn),31.6µM*,0.9
Cc1cccc(C)c1-c1nc(C(=O)NC(C)C)n2ccccc12,?,14.4
O=C(Nc1cccc(F)c1)N1CCc2c(c3ccccc3n2CC2CC2)C1,22.4µM*,-5.6
COCc1nc2nccc(-c3ccc(OC)cc3F)n2n1,28.2µM*,-3.5
SMILES,KDM5B inhibitor,IP6K1 inhibitor
O=C(N[C@@H]1CN(Cc2ccc(F)cc2F)C[C@H]1CO)c1ccccc1,?,-10.4
Cc1ccc(N=C/C(=C/Nc2ccc(C)cc2)[N+](=O)[O-])cc1,i,.
COc1ccc(-c2ccc3nnc(CNC(=O)c4cccc(C#N)c4)n3n2)cc1,28.2µM*,15.1
CCn1cc2c3c(cccc31)CN(C(=O)Cc1ccccc1C)CC2,?,22.8
O=C(NCc1ccc(F)cc1)C1(CCO)CCN(c2ncccn2)C1 (stereo not drawn),28.2µM*,-8.1
CS(=O)(=O)N(CC(=O)Nc1cc(C(F)(F)F)ccc1Cl)Cc1ccccc1,i,.
CC(C)c1noc(-c2ccn3c(CNC(=O)c4cccc(N(C)C)c4)nnc3c2)n1,28.2µM*,-2.2
CN(C)c1cccc(C(=O)NC2CCN(c3cc(-c4cccs4)[nH]n3)C2)c1 (stereo not drawn),?,-2.4
O=c1c2nc(-c3ccsc3)ccc2ncn1Cc1ccccc1,39.8µM*,4.0
COc1ccccc1-c1nc(C(=O)NC2CC2)n2ccccc12,i,18.1
Cc1ncsc1CN1CCCCC1c1nc(CCOCC2CC2)no1 (stereo not drawn),17.8µM*,41.9
COc1cc(Cl)ccc1C(=O)N[C@@H]1CN(c2ncccn2)C[C@H]1CN(C)C,28.2µM*,11.3
O=C(C1CCN(C(=O)N2CC3CC(C2)[C@H]2CCCC(=O)N2C3)CC1)N1CCN(c2ccccc2)CC1 (stereo partly drawn),i,11.9
O=C(Nc1ccccc1)N[C@H]1C[C@H]2C(=O)NC[C@@H](CCC(=O)N3CCN(c4ccccc4)CC3)N2C1,i,17.2
O=C(Cc1ccc(F)cc1)NCc1nnc2c(-c3nc(C4CC4)no3)cccn12,31.6µM*,8.5
Cc1[nH]nc2c1C(c1ccccc1C(F)(F)F)C(C#N)=C(N)O2 (stereo not drawn),i,.
Cc1cc(C)cc(C(=O)NCc2nnc3c(-c4nc(C)no4)cccn23)c1,?,5.3
Cc1nc2cnccn2c1C(=O)NCc1ccc(F)cc1F,.,5.3
